Measurements published in paper PMC11062922 (Nature Chemical Biology, 2023).
Where two headings read alike, the source gives them in different places.

How the values were obtained:
Set-up in all cases: species or system human, MV4-11 + K-562 + COLO205 + SK-N-BE2 + OVCAR-8
ACVR1B = conditions: read-out: apparent Kd, n = 1
CAMK4 = conditions: read-out: apparent Kd; compound concentrations: 100 nM and 1000 nM (sheet 'Samples'), CATDS: 0.20736458349595299; n = 1
COX5A = conditions: read-out: apparent Kd; compound concentrations: 100 nM and 1000 nM (sheet 'Samples'), CATDS: 0.27607589651393999; n = 1
DDR1 = conditions: read-out: apparent Kd; compound concentrations: 100 nM and 1000 nM (sheet 'Samples'), CATDS: 0.21513236479032799; n = 1
AKT3 = conditions: read-out: apparent Kd; compound concentrations: 100 nM and 1000 nM (sheet 'Samples'), CATDS: 5.7187277937225903E-2; n = 1
CIT = conditions: read-out: apparent Kd; compound concentrations: 100 nM and 1000 nM (sheet 'Samples'), CATDS: 5.03714140810754E-2; n = 1
CSNK1A1 = conditions: read-out: apparent Kd, n = 1
CSNK1D = conditions: read-out: apparent Kd, n = 1
CSNK1E = conditions: read-out: apparent Kd, n = 1
MAPK10 = conditions: read-out: apparent Kd; compound concentrations: 100 nM and 1000 nM (sheet 'Samples'), CATDS: 8.4251059270540496E-2; n = 1
MAPK14 = conditions: read-out: apparent Kd; compound concentrations: 100 nM and 1000 nM (sheet 'Samples'), CATDS: 0.16940162518750301; n = 1
MAPK9 = conditions: read-out: apparent Kd; compound concentrations: 100 nM and 1000 nM (sheet 'Samples'), CATDS: 7.1166451805227196E-2; n = 1
MAPKAPK2 = conditions: read-out: apparent Kd, n = 1
MYLK3 = conditions: read-out: apparent Kd; compound concentrations: 100 nM and 1000 nM (sheet 'Samples'), CATDS: 7.2718608613227403E-2; n = 1
RIPK2 = conditions: read-out: apparent Kd; compound concentrations: 100 nM and 1000 nM (sheet 'Samples'), CATDS: 6.8187313119451795E-2; n = 1
TGFBR1 = conditions: read-out: apparent Kd, n = 1
ACVR2B = conditions: read-out: apparent Kd; compound concentrations:100 nM and 1000 nM (sheet 'Samples'); n = 1
GAK = conditions: read-out: apparent Kd; compound concentrations:100 nM and 1000 nM (sheet 'Samples'); n = 1
PRKD2 = conditions: read-out: apparent Kd; compound concentrations:100 nM and 1000 nM (sheet 'Samples'); n = 1
TGFBR2 = conditions: read-out: apparent Kd; compound concentrations:100 nM and 1000 nM (sheet 'Samples'); n = 1
TNIK = conditions: read-out: apparent Kd; compound concentrations:100 nM and 1000 nM (sheet 'Samples'); n = 1
TAOK1 = conditions: read-out: apparent Kd; compound concentrations:100 nM and 1000 nM (sheet 'Samples'); n = 1
CDK7 = conditions: read-out: apparent Kd; compound concentrations:100 nM and 1000 nM (sheet 'Samples'); n = 1
NQO2 = conditions: read-out: apparent Kd; compound concentrations:100 nM and 1000 nM (sheet 'Samples'); n = 1
PRKD3 = conditions: read-out: apparent Kd; compound concentrations:100 nM and 1000 nM (sheet 'Samples'); n = 1
TNK1 = conditions: read-out: apparent Kd; compound concentrations:100 nM and 1000 nM (sheet 'Samples'); n = 1
[1] = compound concentrations:100 nM and 1000 nM (sheet 'Samples')

COc1ccc2cc(-c3c(-c4ccncc4)nc(-c4ccc(S(C)=O)cc4)n3C)ccc2c1 (stereo not drawn) [SB-437013]
potency estimated from few doses (ACVR1B; compound concentrations: 100 nM and 1000 nM (sheet 'Samples'), CATDS: 0.34398750715430798): 0.81 µM | potency estimated from few doses (CAMK4): 2.24 µM | potency estimated from few doses (COX5A): 1.19 µM | potency estimated from few doses (DDR1): 2.04 µM

Nc1nccc(-c2c(-c3ccc(F)cc3)ncn2CCCN2CCOCC2)n1 [SB-216385]
potency estimated from few doses (ACVR1B; compound concentrations: 100 nM and 1000 nM (sheet 'Samples'), CATDS: 6.1592389938983201E-2): 1.12 µM | potency estimated from few doses (AKT3): 1.44 µM | potency estimated from few doses (CIT): 2.4 µM | potency estimated from few doses (CSNK1A1; compound concentrations: 100 nM and 1000 nM (sheet 'Samples'), CATDS: 7.2342208976373404E-2): 0.712 µM | potency estimated from few doses (CSNK1D; compound concentrations: 100 nM and 1000 nM (sheet 'Samples'), CATDS: 0.22591064083460399): 0.0866 µM | potency estimated from few doses (CSNK1E; compound concentrations: 100 nM and 1000 nM (sheet 'Samples'), CATDS: 0.181188642263544): 0.12 µM | potency estimated from few doses (MAPK10): 0.493 µM | potency estimated from few doses (MAPK14): 0.134 µM | potency estimated from few doses (MAPK9): 0.743 µM | potency estimated from few doses (MAPKAPK2; compound concentrations: 100 nM and 1000 nM (sheet 'Samples'), CATDS: 7.7439810634818695E-2): 0.601 µM | potency estimated from few doses (MYLK3): 0.703 µM | potency estimated from few doses (RIPK2): 0.834 µM | potency estimated from few doses (TGFBR1; compound concentrations: 100 nM and 1000 nM (sheet 'Samples'), CATDS: 5.4047908089072998E-2): 1.77 µM

c1ccc(-c2n[nH]cc2-c2ccnc3ccccc23)nc1 [GW271431X]
potency estimated from few doses (ACVR1B; [1]): 0.0188 µM | potency estimated from few doses (ACVR2B): 0.555 µM | potency estimated from few doses (CSNK1A1; [1]): 0.628 µM | potency estimated from few doses (CSNK1D; [1]): 0.398 µM | potency estimated from few doses (CSNK1E; [1]): 0.712 µM | potency estimated from few doses (GAK): 0.465 µM | potency estimated from few doses (MAPKAPK2; [1]): 1.68 µM | potency estimated from few doses (PRKD2): 1.43 µM | potency estimated from few doses (TGFBR1; [1]): 0.00971 µM | potency estimated from few doses (TGFBR2): 0.113 µM | potency estimated from few doses (TNIK): 1.38 µM

Nc1nc(-c2ccccn2)c(-c2ccnc3ccccc23)s1 [GW548057X]
potency estimated from few doses (ACVR1B; [1]): 0.0762 µM | potency estimated from few doses (ACVR2B): 1.79 µM | potency estimated from few doses (CSNK1A1; [1]): 0.893 µM | potency estimated from few doses (CSNK1D; [1]): 1.8 µM | potency estimated from few doses (CSNK1E; [1]): 2.1 µM | potency estimated from few doses (TAOK1): 1.7 µM

c1ccc(-c2n[nH]cc2-c2ccnc(-c3ccc(CNC4CCOCC4)cc3)c2)nc1 [GW709213X]
potency estimated from few doses (ACVR1B; [1]): 0.0391 µM | potency estimated from few doses (CDK7): 1.09 µM | potency estimated from few doses (CSNK1D; [1]): 1.5 µM | potency estimated from few doses (GAK): 1.15 µM | potency estimated from few doses (NQO2): 0.925 µM | potency estimated from few doses (PRKD2): 0.195 µM | potency estimated from few doses (PRKD3): 0.193 µM | potency estimated from few doses (TGFBR1; [1]): 0.0126 µM | potency estimated from few doses (TGFBR2): 1.33 µM | potency estimated from few doses (TNIK): 2.41 µM | potency estimated from few doses (TNK1): 0.445 µM
